Assay outcomes deposited in PubChem by National Center for Advancing Translational Sciences (NCATS).
An excerpt weighted towards active compounds, which were near 21% of everything screened.
Pf growth 96h – Primary qHTS for delayed death inhibitors of the malarial parasite plastid, 96 hour incubation | P. falciparum luciferase reporter growth, 96 h | 320,000 tested, 6.9% active | Potency, µM (doses to about 28.7 µM), inactives show top-dose activity change, negative = inhibition, usual class: inhibitors; further: potency means the concentration at half of the fitted maximal effect; on the % scale 0 is the no-effect control and ±100 the full control effect
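Erythrocytes infected with luciferase-expressing P. falciparum were dispensed at 2% hematocrit and 0.05% parasitemia (final), then incubated with compounds 96 hours at 37 C in 5% CO2. Luminescence after detection reagent addition reported growth.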
Cycloheximide cs – Cycloheximide Counterscreen for Small Molecule Inhibitors of Shiga Toxin; AID 2314, 2010; 300,000 tested, 12% active; max response, %; cell reporter, cycloheximide protein synthesis inhibition counterscreen; in the data active means max response mostly above about 13%, no sharp cut-off; inactive means mostly below about 14%; further: read at 38.3 µM for the half of the compounds with a filed dose; 0% is about no effect
NS1 function inh – qHTS Assay for Inhibitors of Influenza NS1 Protein Function; 270,000 tested, 0.4% active; Potency, µM (series often up to 46.1 µM), for inactives: top-dose activity, positive = more growth; calls by dose curve; further: potency means the concentration at half of the fitted maximal effect; actives are rising curves; nearly all actives have a fitted effect of over 50% in size
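S. cerevisiae expressing influenza A NS1, grown in glucose, washed, then diluted 1:100 into pH 6.0 -URA galactose medium with 23 nl compound. Growth recovery read as OD600; NS1-free strain serves as control.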
Sm TGR block – qHTS Assay for the Inhibitors of Schistosoma Mansoni Peroxiredoxins; Schistosoma mansoni thioredoxin glutathione reductase (TGR), Q962Y6; purified TGR, DTNB reduction, TNB absorbance 405 nm; Potency, µM (highest dose often 114 µM), inactives show at the top dose activity change, negative = inhibition, most hits filed as inhibitors; 360,000 tested, 3% active; AID 485364, 2010; further: potency means the concentration at half of the fitted maximal effect; on the % scale 0 is the no-effect control and ±100 the full control effect; nearly all actives have a fitted effect of over 60% in size
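First, TGR (20 nM dispensed) and NADPH were mixed with compound. Second, a 15 min room-temperature incubation followed. Third, further NADPH and then DTNB were added to start the reaction. Finally, TNB absorbance was monitored kinetically.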
Shiga inhibitor – A qHTS for Small Molecule Inhibitors of Shiga Toxin; 290,000 tested, 9.2% active; Vero cells, Shiga toxin protein synthesis inhibition reporter; AID 2315, 2010; inhibition, % at 38.7 µM; in the data active means inhibition mostly above about 28%, no sharp cut-off; inactive means mostly below about 43%; further: 0% is about no effect
Pf growth 48h – Primary qHTS for delayed death inhibitors of the malarial parasite plastid, 48 hour incubation. AID 504832, 2011. Potency, µM (doses to about 28.7 µM), inactives show at the highest dose activity change, negative = inhibition, actives largely listed as inhibitors. 310,000 tested, 5.9% active. P. falciparum luciferase growth in erythrocytes, 48 h; further: potency means the concentration at half of the fitted maximal effect; on the % scale 0 is the no-effect control and ±100 the full control effect
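Erythrocytes infected with P. falciparum carrying an integrated firefly luciferase reporter (2% hematocrit, 0.1% parasitemia final) were exposed to compounds in RPMI 1640 with 0.5% Albumax at 37 C, 5% CO2. Growth inhibition was scored as reduced luminescence.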
* = called active by the depositor; ? = inconclusive; . = no result shown; + = active, no number; [ ] = dose if it differs, or a comment. Unless noted, the call rests on the fitted dose curve; in most records, active means well fitted curve in the direction sought with a large enough effect; inconclusive means small, poorly fitted or top-dose-only effect, or another doubt; inactive means no such curve, though single readings can be large; an effect the other way counts as inactive or inconclusive.

SMILES	Pf growth 96h	Cycloheximide cs	NS1 function inh	Sm TGR block	Shiga inhibitor	Pf growth 48h
COc1ccc(C(=O)NC2CCN(CC(=O)Nc3cccc(OC)c3)CC2)cc1	?	-2	20%	-14%	.	?
Cc1cc(Cl)ccc1N=c1ssnc1Cl	4%	4	-166%	?	-14	.
COC(C(=O)C(O)C(C)O)C1Cc2cc3cc(OC4CC(OC5CC(O)C(OC)C(C)O5)C(OC(C)=O)C(C)O4)c(C)c(O)c3c(O)c2C(=O)C1OC1CC(OC2CC(OC3CC(C)(O)C(OC(C)=O)C(C)O3)C(O)C(C)O2)C(O)C(C)O1 (stereo not drawn)	?	.	.	.	.	0.12µM*
O=C(c1ccccc1)c1ccc2nc(N3CCN(C(=O)c4ccco4)CC3)c3nncn3c2c1	3.3µM*	-3	-32%	45µM*	78	.
COc1ccc(-c2noc(-c3ccc(NCCc4ccccc4)c([N+](=O)[O-])c3)n2)cc1OC	.	.	.	-8%	.	.
CCN(CC)CC(=O)c1c(N)n(Cc2ccccc2)c(=O)n(C)c1=O	19%	2	.	1%	-7	-4%
CCOC(=O)c1ccc(NC(=O)C2C3CCCCC32)cc1 (stereo not drawn)	-163%	43*	-11%	41%	103*	-22%
CN(Cc1cccc(-n2cccn2)c1)C(=O)CCc1nnc(C2CCCCC2)o1	?	40*	-3%	-18%	55*	-24%
O=S(=O)(c1ccccc1)c1nc(-c2ccco2)oc1NCCCN1CCOCC1	43%	-2	7%	28µM*	14	-5%
Cc1ccc(C(=O)C2Oc3ccccc3C3CC(c4ccc(C)cc4)=NN23)cc1 (stereo not drawn)	40%	53*	3%	3%	60*	?
COc1ccc(Cn2c(=O)sc3ccccc32)cc1	.	1	?	-4%	-1	5%
COc1ccc(-c2cc(C(F)(F)F)nc(-n3nc(C(F)(F)F)cc3C)n2)cc1	.	.	.	-4%	.	.
CC1(C)C(=O)C=C[C@]2(C)[C@H]3CC[C@@]4(C)[C@H](c5ccoc5)OC(=O)[C@H]5O[C@]54[C@]3(C)[C@H](O)C[C@@H]12	8.3µM*	21*	-34%	-4%	46	12µM*
O=C(N/N=C/C(c1ccccc1)c1ccccc1)c1ccccc1F	-5%	49*	4%	9%	43	16%
COc1ccc(C(=O)Nc2cccc(-c3nc4cccnc4s3)c2C)c(OC)c1	.	.	.	-10%	.	.
CC(/C=C\c1cccnc1)=C/C(=O)O	-8%	-3	?	0%	-10	0%
Cn1c(=O)[nH]c(=O)c2c1nc1n2CC(COc2ccc3ccccc3c2)O1 (stereo not drawn)	-2%	1	3%	2%	-8	-3%
CN(CCNC(=O)c1ccc(N2CCCC2=O)cc1)CCc1ccccc1	8.3µM*	0	-12%	-16%	9	?
CNCCCOc1ccc2c(c1)CCC2	11%[5.75 µM]	21*	5%	-12%[57.1 µM]	76	?
COC(=O)CC1Oc2ccc(C)cc2NC1=O (stereo not drawn)	9.3µM*	7	-8%	-12%	17	.
CCN(CC)CC(=O)c1ccc(-c2ccccc2)cc1	-2%	18	-26%	?	20	?
COc1cccc(CNc2nc(-c3cccnc3)nc3ccccc23)c1	?	-5	.	12%	-10	-10%
COc1cccc(Nc2ccc(Nc3cccc(OC)c3)nn2)c1	-26%	-3	-2%	-3%	-4	-12%
Cc1cc(NC(=O)CCOc2ccc(F)cc2)no1	4%	5	0%	0.71µM*	8	65%
C=CCNC(=O)/C(C#N)=C/c1ccc2c(c1)OCCO2	-5%	40*	.	-17%	85*	18%
SMILES	Pf growth 96h	Cycloheximide cs	NS1 function inh	Sm TGR block	Shiga inhibitor	Pf growth 48h
Cc1ccc(SCC(=O)c2c(C)nc3ccccn23)cc1	87%	31*	.	-8%	62*	72%
CCOC(=O)/C=C/S(=O)(=O)c1ccc(NC(C)=O)cc1	.	18	-11%	0.32µM*	30	-29%
CCN(CC)CCN1C(=O)C(O)=C(C(=O)c2ccc(C)o2)C1c1ccccn1 (stereo not drawn)	.	.	-4%	.	.	.
CC1=NN(C(N)=S)C(=O)C1N=Nc1c(Br)cc(Br)cc1Br (stereo not drawn)	-20%	1	-94%	-1%	.	15%
NS(=O)(=O)c1ccc2nc(NC(=O)c3ccncc3)sc2c1	?	-3	.	0%	1	285%
CN(C)c1ccc(O)c2c1CC1CC3[C@@H](N(C)C)C(=O)C(C(N)=O)=C(O)[C@]3(O)C(=O)C1=C2O (stereo partly drawn)	0.33µM*	-2	-2%	?	-10	4.7µM*
CCC[C@@H]1C[C@@H](C(=O)N[C@H]([C@@H](C)O)[C@H]2O[C@H](SC)[C@H](O)[C@@H](O)C2O)N(C)C1 (stereo partly drawn)	0.13µM*	-2	-5%	7%	-2	0.042µM*
CC1(C)C2CCC1(C)C(OCC[N+](C)(C)CC(=O)OC1CCCCC1)C2 (stereo not drawn)	0.52µM*	-2	8%	-5%	-14	1.5µM*
CNc1ccccc1C(C)(C)c1cc(-c2cc(C)cc(C)c2)no1	9.3µM*	-7	3%	-11%	-8	?
O=C(C1Cc2ccccc2CN1S(=O)(=O)c1cccs1)N1CCCCC1 (stereo not drawn)	.	9.5*	-2%	7%	-3	-8%
OC(CN1CC=C(c2ccccc2)CC1)c1ccccc1 (stereo not drawn)	?	9	21%	0%	24	?
CCN1CCCC1CNC(=O)Cn1cnc2sc(C)c(S(=O)(=O)N3CCC(C)CC3)c2c1=O (stereo not drawn)	6.6µM*	-4	0%	-6%	-1	-2%
CN(CCCC[C@H](CNCc1ccc(-c2ccccc2)cc1)N1C[C@H](c2ccccc2)N(CCc2ccc(Cl)c(Cl)c2)C(=O)C1=O)Cc1ccc(-c2ccccc2)cc1	3.7µM*	-1	-11%	-31%	-10	?
Cc1cccc(N2CCN(S(=O)(=O)c3ccc4c(c3)CCCN4C(=O)C3CCC3)CC2)c1C	-1%	-6	?	4%	-5	?
Cc1ccccc1CC1(CO)CCCN(Cc2ccn[nH]2)C1 (stereo not drawn)	12µM*	2	-2%	8%	-14	2%
Cc1cccc(C)c1OCCn1c(CCNC(=O)C2CCCCC2)nc2ccccc21	.	-3	.	14%	2	.
CCOC(=O)C(C)Sc1nc(-c2ccccc2Cl)cc(-c2ccccc2)c1C#N (stereo not drawn)	.	.	.	8%	.	.
CC1CCC(NC(=S)NCCN(C)C)CC1 (stereo not drawn)	38%[5.75 µM]	23*	3%	-7%	45*	72%
c1ccc2c(c1)Sc1ccccc1N2CCN1CCCC1	15µM*	.	.	.	.	17µM*
COc1cccc(C(=O)OCCCN(C)C)c1	32%	-2	0%	0%	32	13%
COc1ccc(C(=O)OCC(=O)NCc2ccco2)cc1OC	16%	1	2%	35µM*	13	-6%
CCOc1ccc(C(=O)Nc2nnc(S(=O)(=O)N(C)Cc3ccco3)s2)cc1	5%	12	4%	?	5	24%
COc1ccc(NC2=Nc3cccc4cccc2c34)cc1	-28%	25*	-13%	-7%	50	?
O=C1CN(C(=O)C2CCCCC2)C(c2ccccc2)c2cc(F)ccc2N1 (stereo not drawn)	.	.	.	4%	.	.
